From PubChem BioAssay (NCATS)
Values joined by “and” are separate entries in the source; they are usually repeats but may differ in a detail not shown here. Equal entries are not always repeated. Results filed as inconclusive are left out. A structure can be active in one record and inactive in another. Active and inactive are the calls of the source. Calls follow the shape of the dose curve; as a rule, active = well fitted curve in the direction sought with a large enough effect; inconclusive = small, poorly fitted or top-dose-only effect, or another doubt; inactive = no such curve, though single readings can be large; an effect the other way counts as inactive or inconclusive.

What was measured:
[1] = Viability qHTS for spleen associated tyrosine kinase inhibitor (SYKi) naive MV4-11 cells (AID 1963823); settings: MV4-11 AML viability, CellTiter-Glo luminescence, 72 h; series mostly up to 45 µM; also: nearly all actives have a fitted effect of over 40% in size
Method in brief: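 Cells: MV4-11, SYK inhibitor naive, 500 per well. Treatment: library compounds, 72 hr, 37 C, 5% CO2. Read-out: CellTiter-Glo luminescence after 10 min RT.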

[2] = Viability qHTS for spleen associated tyrosine kinase inhibitor (SYKi) drug resistant MV4-11 cells (AID 1963824); settings: SYKi-resistant MV4-11 viability, CellTiter-Glo, 72 h; series mostly up to 45 µM; also: nearly all actives have a fitted effect of over 35% in size
Method in brief: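 SYK-inhibitor-resistant MV4-11 AML cells were seeded at 500 per well onto compound and cultured 72 hours (37 °C, 5% CO2). CellTiter-Glo was then added, and after 10 min at room temperature, luminescence gave viability.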

[3] = Cellular viability qHTS for adrenocortical cancer (ACC) cell line SW-13 (AID 1963989); settings: SW-13 ACC cells viability, CellTiter-Glo, 48 h; activity (max response): stronger effect = lower value; also: nearly all actives have a fitted effect of over 65% in size;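 as to activity (max response): cells grown in serum-free medium with ITS supplement; % is scaled to controls: 0 for no effect and ±100 for the full control effect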
Method in brief: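 IC50 and maximal-response values come from four-parameter logistic fits of titration data. SW-13 cells in serum-free medium received compounds (up to 46 uM final) for 48 h before CellTiter-Glo luminescence.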

[4] = Cellular viability qHTS for adrenocortical cancer (ACC) cell line NCI-H295R (AID 1963990); settings: CellTiter-Glo ATP luminescence, 48 h; series mostly up to 46.1 µM; also: nearly all actives have a fitted effect of over 60% in size
Method in brief: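 Adrenocortical carcinoma cells, suspended at 300 000 cells/mL in serum-free DMEM plus ITS, rested overnight before pin transfer of compound. After two days' incubation, ATP-dependent luminescence was recorded and curve-fitted.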
Potency is read from the fitted curve at half-maximal effect.

Compound | Potency [1] | Potency [2] | activity (max response) [3] | Potency [4] | Potency [3]
NS(=O)(=O)c1cc2c(cc1C(F)(F)F)NC(Cc1ccccc1)NS2(=O)=O (stereo unspecified) | inactive | inactive | 1.49% (inactive) | inactive | –
CCCCCCCCCCCCCCCCOCCCOP(=O)(O)COC(CO)Cn1ccc(N)nc1=O (stereo unspecified) | 2.59 µM (active) | 3.26 µM (active) | -4.49% (inactive) | inactive | –
CN(C)C(=S)SC(=S)N(C)C | 1.68 µM (active) | 1.68 µM (active) | – | 2.31 µM (active) | 9.2 µM (active)
CCCCN1C[C@H](O)[C@@H](O)[C@H](O)[C@H]1CO | inactive | inactive | -2.93% (inactive) | inactive | –
CCS(=O)(=O)Nc1ccc(Oc2ccc(F)cc2F)c(-c2cn(C)c(=O)c3[nH]ccc23)c1 | 0.0037 µM (active) | 0.0042 µM (active) | – | 5.01 µM (active) | 2 µM (active)
Cc1nc2cccc(N)c2c(=O)n1C1CCC(=O)NC1=O (stereo unspecified) | 0.209 µM (active) | inactive | 3.79% (inactive) | inactive | –
CCCCNC(=O)NS(=O)(=O)c1ccc(C)cc1 | inactive | inactive | 2.87% (inactive) | inactive | –
OCCn1cc(-c2ccc3c(c2)CC/C3=N\O)c(-c2ccncc2)n1 | 16.4 µM (active) | 18.6 µM (active) | -9.16% (inactive) | inactive | –
O=C(O)CCCCC(=O)O | inactive | inactive | 10.5% (inactive) | inactive | –
Nc1ccc(S(=O)(=O)c2ccc(N)cc2)cc1 | inactive | inactive | 8.46% (inactive) | inactive | –
CCC(=C/[C@H](C)C/C=C/C(C)=C/[C@@H](C)C(=O)[C@@H](C)[C@H](O)[C@@H](C)C/C(C)=C/C(=O)O)/C=C/[C@@H]1OC(=O)C=C[C@@H]1C | 0.0019 µM (active) | 0.0021 µM (active) | – | 0.01 µM (active) | 0.0251 µM (active)
COc1cc2c(Oc3ccc4[nH]c(C)cc4c3F)ccnc2cc1OCC1(N)CC1 | 4.17 µM (active) | 4.17 µM (active) | – | 10 µM (active) | 11.2 µM (active)
C#CC[C@H](c1nc2cc(Cl)ccc2c(=O)n1Nc1ccccc1)N(CCCN)C(=O)c1cccc(Cl)c1F | 0.164 µM (active) | 0.206 µM (active) | – | 3.55 µM (active) | 0.251 µM (active)
CC(=O)c1ccc2c(c1)c1cc(C(C)=O)ccc1n2CCNC(C)C | 0.372 µM (active) | 0.525 µM (active) | – | 1.58 µM (active) | 1.58 µM (active)
Cc1c(NC(=O)c2cc(C(N)=O)nc3cc(F)ccc23)c(C(F)(F)F)nn1Cc1ccc(C(C)(C)C)cc1 | 20.9 µM (active) | 16.6 µM (active) | 8.86% (inactive) | inactive | –
COc1cccc2c1C(=O)c1c(O)c3c(c(O)c1C2=O)C[C@@](O)(C(=O)CO)C[C@@H]3O[C@H]1C[C@H](N)[C@H](O[C@@H]2CCCCO2)[C@H](C)O1 | 0.75 µM (active) | 3.35 µM (active) | – | 3.66 µM (active) | 0.731 µM (active)
CC[C@@H]1[C@H](F)C(=O)N[C@@H]1COc1nccc2cc(C(N)=O)c(OC)cc12 | 11.8 µM (active) | 14.8 µM (active) | -21.5% (inactive) | inactive | –
CC(C(=O)O)c1ccc(C(=O)c2ccccc2)s1 (stereo unspecified) | inactive | inactive | -5.09% (inactive) | inactive | –
O=C(O)COC(=O)Cc1ccccc1Nc1c(Cl)cccc1Cl | inactive | inactive | 7.51% (inactive) | inactive | –
COc1c2occc2c(OC)c2c(=O)cc(C)oc12 | inactive | inactive | 12.7% (inactive) | inactive | –
O=C(O)CCCc1ccccc1 | inactive | inactive | 16.4% (inactive) | inactive | –
C[C@H](NC(=O)CCC(F)(F)F)C(=O)N[C@@H]1C(=O)N(CCO)c2ncccc2-c2ccccc21 | inactive | inactive | -28.7% (inactive) | inactive | –
CC(C)C[C@H](NC(=O)[C@H](Cc1ccccc1)NC(=O)OCc1ccccc1)C(=O)C=O | 23.5 µM (active) | 20.9 µM (active) | -18.6% (inactive) | inactive | –
COc1ccc(-c2c(C)nn3c(NCCN4CCOCC4)cc(C)nc23)cc1OC | 8.33 µM (active) | 9.2 µM (active) | 10.9% (inactive) | inactive | –
CCCCOC(=O)c1ccc(O)cc1 | inactive | inactive | -18.3% (inactive) | inactive | –
C[C@@H]1CCC[C@H](C)N1 | inactive | inactive | 4.32% (inactive) | inactive | –
O=C(OCCN1CCOCC1)c1cccnc1Nc1cccc(C(F)(F)F)c1 | inactive | inactive | -11.8% (inactive) | inactive | –

Compound | Potency [1] | Potency [2] | activity (max response) [3] | Potency [4] | Potency [3]
Cc1c(NC(=O)OCC2COCCN2)cn2ncnc(Nc3ccc4c(cnn4Cc4cccc(F)c4)c3)c12 (stereo unspecified) | 4.61 µM (active) and 16.6 µM (active) | 5.8 µM (active) and 16.6 µM (active) | – | 31.6 µM (active) | 22.4 µM (active)
COc1cc(N2CCC(N)CC2)ccc1Nc1ncc(Cl)c(-c2c[nH]c3ccccc23)n1 | 0.0166 µM (active) | 18.4 nM (active) and 37.2 nM (active) | – | 0.447 µM (active) | 3.16 µM (active)
CCOCCOC(=O)/C=C/c1ccc(OC)cc1 | inactive | inactive | -3.52% (inactive) | inactive | –
CC(C)(C(=O)O)c1ccc(C(O)CCCN2CCC(C(O)(c3ccccc3)c3ccccc3)CC2)cc1 (stereo unspecified) | inactive | inactive | -2.55% (inactive) | inactive | –
CN(C)CCCOc1nn(Cc2ccccc2)c2ccccc12 | inactive | inactive and 13 µM (active) | – | 14.6 µM (active) | 11.6 µM (active)
CN1C(CCl)Nc2cc(Cl)c(S(N)(=O)=O)cc2S1(=O)=O (stereo unspecified) | inactive | inactive | -4.04% (inactive) | inactive | –
C[C@@H](O[C@H]1OCCN(Cc2n[nH]c(=O)[nH]2)[C@@H]1c1ccc(F)cc1)c1cc(C(F)(F)F)cc(C(F)(F)F)c1 | 16.6 µM (active) | 16.6 µM (active) | – | 25.1 µM (active) | 22.4 µM (active)
CN(C)C(N)=NC(=N)N | inactive | inactive | 1.52% (inactive) | inactive | –
O=C(NCCCNc1nc(Nc2cccc(CN3CCOCC3)c2)ncc1C1CC1)C1CCC1 | 0.132 µM (active) | 0.291 µM (active) | 10.1% (inactive) | inactive | –
Cc1[nH]c(/C=C2\C(=O)Nc3ccc(S(=O)(=O)N(C)c4cccc(Cl)c4)cc32)c(C)c1C(=O)N1CCN(C)CC1 | 1.3 µM (active) and 1.32 µM (active) | 1.46 µM (active) and 2.09 µM (active) | – | 14.1 µM (active) | 17.8 µM (active)
CN(C)CCCSc1ccccc1NC(=O)/C=C/c1ccccc1 | inactive | inactive | 8.03% (inactive) | inactive | –
CN(C)CCOc1ccccc1Cc1ccccc1 | inactive | inactive | 9.36% (inactive) | inactive | –
C/C=C/C/C=C/CCC(=O)[C@H]1O[C@H]1C(N)=O | 8.33 µM (active) | 6.61 µM (active) | – | 20 µM (active) | 25.1 µM (active)
CC(C)Oc1ccc(C(=O)N[C@H](CNC(=O)CN(C)C)Cc2ccc(-c3cn4cccc([C@H](C)O)c4n3)cc2)cc1Cl | 0.0263 µM (active) | 0.0295 µM (active) | – | 0.316 µM (active) | 0.0316 µM (active)
CCN(CC)CCOC(=O)C(c1ccccc1)C1CCCCC1 (stereo unspecified) | inactive | inactive | 12.1% (inactive) | inactive | –
C=CCNC1=C2C[C@@H](C)C[C@H](OC)[C@H](O)[C@@H](C)/C=C(\C)[C@H](OC(N)=O)[C@@H](OC)/C=C\C=C(/C)C(=O)NC(=CC1=O)C2=O | 0.59 µM (active) | 1.66 µM (active) | – | 10 µM (active) | 3.55 µM (active)
COc1cc(N2CCN(C(C)=O)CC2)ccc1Nc1ncc(Cl)c(Nc2ccc(N3CCN(C(C)=O)CC3)cc2OC)n1 | 291 nM (active) and 372 nM (active) | 366 nM (active) and 1.05 µM (active) | – | 12.6 µM (active) | 25.1 µM (active)
COc1ccc2cc(OCC3(C(=O)O)CN(C(=O)c4ccc(F)cc4)C3)ccc2c1 | inactive | inactive | -4.74% (inactive) | inactive | –
O=C(O)C(S)C(S)C(=O)O (stereo unspecified) | inactive | inactive | 13.2% (inactive) | inactive | –
COc1ccc(CNC(=O)Nc2ncc([N+](=O)[O-])s2)cc1 | 9.34 µM (active) | 13 µM (active) | – | 28.2 µM (active) | 25.1 µM (active)
O=C(O)/C=C/c1ccc(Cn2ccnc2)cc1 | inactive | inactive | 7.34% (inactive) and 4.34% (inactive) | inactive | –
CCCCCCCCCCCCCCCC(=O)NCCO | inactive | inactive | 3.88% (inactive) | inactive | –
CC(C)(O)c1ccccc1CC[C@@H](SCC1(CC(=O)O)CC1)c1cccc(/C=C/c2ccc3ccc(Cl)cc3n2)c1 | inactive | inactive | 11.5% (inactive) | inactive | –
Cc1c[nH]c2ncnc(N3CCC(CN)(C(=O)Nc4cccc(OC(=O)N(C)C)c4)CC3)c12 | 517 nM (active) and 662 nM (active) | 1.3 µM (active) and 1.66 µM (active) | -9.88% (inactive) | inactive and 22.4 µM (active) | –
COCCOC(=O)N1CCN(S(=O)(=O)c2cc(F)c(Oc3ccc(Cl)cc3)c(F)c2)C(C(=O)NO)C1 (stereo unspecified) | 5.9 µM (active) | 5.9 µM (active) | – | 2.82 µM (active) | 5.01 µM (active)
Nc1ccc(C(=O)NCC(=O)O)cc1 | inactive | inactive | -9.96% (inactive) | inactive | –
CC(C)Cc1ccc([C@@H](C)C(=O)NS(C)(=O)=O)cc1 | inactive | inactive | 5.6% (inactive) | inactive | –
